The source made the active and inactive calls.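 The calls were made as follows: active = a dissociation constant for apoferritin binding could be measured by titration calorimetry; inconclusive = binding seen but dissociation constant not obtainable; inactive = no binding seen.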
Target: Ferritin light chain (Equus caballus) (UniProt P02791)
Assay: Isothermal Titration Calorimetry Based Assay for Measurement of Binding Affinity to Apoferritin
Details: horse apoferritin
Excerpt: Anesthetic development has remained a largely empirical process. There are growing concerns about the cognitive effects of known general anesthetics and acceleration of the onset of neurodegenerative disease. The compounds' toxicity and multiple specific binding targets in the mammalian brain [4] has made them less attractive as drug leads. This isothermal titration calorimetry (ITC) assay is used to provide Kd binding affinity measurements for apoferritin, which is used here as a surrogate system to identify compounds with potential anesthetic properties. References: [1] S.L. Bianchi, T. Tran, C. Liu, S. Lin, Y. Li, J.M. Keller, R.G. Eckenhoff, and M.F. Eckenhoff, Brain and behavior changes in 12-month-old Tg2576 and nontransgenic mice exposed to anesthetics. Neurobiol Aging 29 (2008) 1002-10. Z. Xie, Y. Dong, U. Maeda, R.D. Moir, W. Xia, D.J. Culley, G. Crosby, and R.E. Tanzi, The inhalation anesthetic isoflurane induces a vicious cycle of apoptosis and amyloid beta-protein accumulation. J Neurosci 27 (2007) 1247-54. […]
In order to further triage primary hits identified from qHTS screen (AID 485281), ITC was utilized to evaluate direct binding signatures between filtered compounds and apoferritin and provide a complete thermodynamic characterization of selected compounds. […] Concentrations were then determined using absorption spectroscopy based on standards prepared in organic solvents. […]

Ferritin light chain (Equus caballus), sequence (P02791 2-175 limits assumed): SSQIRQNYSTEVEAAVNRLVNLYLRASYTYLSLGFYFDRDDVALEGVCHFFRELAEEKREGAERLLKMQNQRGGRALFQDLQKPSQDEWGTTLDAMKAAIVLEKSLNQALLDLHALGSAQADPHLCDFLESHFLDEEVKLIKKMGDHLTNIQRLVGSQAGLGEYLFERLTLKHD

| SMILES | Kd |
| --- | --- |
| COc1ccc(-c2ccc(=O)n(CC(=O)NCc3ccco3)n2)cc1 | 4.2 µM (active) |
| Cc1ccc(-c2ccc(=O)n(CC(=O)NCCc3ccccc3)n2)cc1 | 8.2 µM (active) |

Source: PubChem BioAssay AID624122 (National Center for Advancing Translational Sciences (NCATS), 2012)
